# Measured values published in PubChem BioAssay.
# Calls of active or inactive are those of the source.
# How the values were obtained:
# [1] = test system: Plasmodium falciparum Sir2 (PF13_0152, Sir2A); experiment: pfSir2 binders on small-molecule microarrays, primary screen, biochemical, small-molecule microarray, 635 nm fluorescence (AID 1098); settings: small-molecule microarray binding, fluorescence 635 nm; higher = more signal;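 note: score merges spot fluorescence intensity with its signal-to-noise ratio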
# [2] = small-molecule microarray binders of probe aDKK1, primary screen, biochemical, biotinylated probe, 635/667 nm fluorescence (AID 1099); settings: higher = more signal;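 note: score merges 667nm spot fluorescence with signal to noise across triplicate slides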
# [3] = small-molecule microarray binders of probe aCHRDL2, primary screen, biochemical, biotinylated probe, 635/667 nm fluorescence (AID 1100); settings: higher = more signal
# [4] = splicing luciferase reporter signal modulators, primary screen, spliceosome inhibition project, cell-based, HEK293, splice +/- reporter (AID 1101); settings: luminescence, 24 h, higher = more signal, called active from +8 up or from −8 down;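 note: HEK293 cells carrying a splicing-competent luciferase reporter gene; test concentration not given here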
# [5] = target: Fibroblast growth factor 10 (Homo sapiens) (UniProt O15520); experiment: FGF10 binders on small-molecule microarrays, primary screen, biochemical, small-molecule microarray, 635 nm fluorescence (AID 1102); settings: FGF10 binding, fluorescence 635 nm, higher = more signal
# Fibroblast growth factor 10 (Homo sapiens), sequence (O15520 whole entry, looked up): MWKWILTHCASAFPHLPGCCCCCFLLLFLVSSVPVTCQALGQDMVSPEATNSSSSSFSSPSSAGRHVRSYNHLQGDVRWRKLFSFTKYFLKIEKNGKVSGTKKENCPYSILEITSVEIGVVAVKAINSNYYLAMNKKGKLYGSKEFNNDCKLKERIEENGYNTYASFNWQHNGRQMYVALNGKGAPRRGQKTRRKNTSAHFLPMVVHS
# [6] = test system: glycogen synthase kinase-3 (GSK3A per assay name; protocol says GSK3B); experiment: GSK3 binders on small-molecule microarrays, primary screen, biochemical, small-molecule microarray, 635 nm fluorescence, GSK3A (AID 1103); settings: small-molecule microarray binding, fluorescence 635 nm; higher = more signal; note: the record names both GSK3A and GSK3B
# [7] = target: Epidermal growth factor receptor (Homo sapiens) (UniProt P00533); experiment: EGFR binders on small-molecule microarrays, primary screen, biochemical, small-molecule microarray, 635 nm fluorescence (AID 1104); settings: EGFR binding, higher = more signal;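 note: score merges 667 nm emission intensity with spot signal to noise over triplicate slides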
# Epidermal growth factor receptor (Homo sapiens), sequence (P00533 whole entry, looked up): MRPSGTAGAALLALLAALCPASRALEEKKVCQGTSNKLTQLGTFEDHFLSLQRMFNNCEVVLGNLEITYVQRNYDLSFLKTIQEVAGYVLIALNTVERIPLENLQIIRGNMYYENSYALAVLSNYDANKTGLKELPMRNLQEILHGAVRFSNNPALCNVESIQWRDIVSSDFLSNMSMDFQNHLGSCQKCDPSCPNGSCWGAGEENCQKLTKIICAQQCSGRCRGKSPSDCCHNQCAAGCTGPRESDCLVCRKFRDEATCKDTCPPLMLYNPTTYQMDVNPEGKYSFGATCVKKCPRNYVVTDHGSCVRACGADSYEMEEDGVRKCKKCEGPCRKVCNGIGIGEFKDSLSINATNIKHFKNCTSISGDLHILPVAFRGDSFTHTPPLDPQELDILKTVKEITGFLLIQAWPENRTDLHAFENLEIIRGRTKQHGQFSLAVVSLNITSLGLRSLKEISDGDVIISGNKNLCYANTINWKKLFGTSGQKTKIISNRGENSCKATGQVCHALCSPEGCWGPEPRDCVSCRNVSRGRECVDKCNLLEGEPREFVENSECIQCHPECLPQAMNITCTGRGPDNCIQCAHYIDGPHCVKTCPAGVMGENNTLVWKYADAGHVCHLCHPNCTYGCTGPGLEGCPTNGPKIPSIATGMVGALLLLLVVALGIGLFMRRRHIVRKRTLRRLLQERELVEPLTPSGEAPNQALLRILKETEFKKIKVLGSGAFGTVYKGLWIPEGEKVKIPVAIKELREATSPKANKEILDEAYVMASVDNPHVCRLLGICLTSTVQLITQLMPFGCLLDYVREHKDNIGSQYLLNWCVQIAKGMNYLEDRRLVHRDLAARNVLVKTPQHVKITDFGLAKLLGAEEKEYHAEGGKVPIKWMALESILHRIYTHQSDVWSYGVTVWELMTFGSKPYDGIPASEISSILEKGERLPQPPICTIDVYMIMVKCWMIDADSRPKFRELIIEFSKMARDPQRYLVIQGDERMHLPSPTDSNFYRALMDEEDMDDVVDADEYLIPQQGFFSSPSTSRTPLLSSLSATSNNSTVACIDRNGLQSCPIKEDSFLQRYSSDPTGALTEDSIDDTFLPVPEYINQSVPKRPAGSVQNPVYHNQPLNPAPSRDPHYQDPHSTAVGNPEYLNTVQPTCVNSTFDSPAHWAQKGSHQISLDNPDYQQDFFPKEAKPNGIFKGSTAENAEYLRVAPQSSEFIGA
# [8] = target: Follistatin-related protein 3 (Homo sapiens) (UniProt O95633); experiment: FSTL3 binders on small-molecule microarrays, primary screen, biochemical, small-molecule microarray, 635 nm fluorescence (AID 1105); settings: FSTL3 binding, higher = more signal;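 note: score merges emission near 667 nm and signal to noise per printed spot across three slides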
# Follistatin-related protein 3 (Homo sapiens), sequence (O95633 whole entry, looked up): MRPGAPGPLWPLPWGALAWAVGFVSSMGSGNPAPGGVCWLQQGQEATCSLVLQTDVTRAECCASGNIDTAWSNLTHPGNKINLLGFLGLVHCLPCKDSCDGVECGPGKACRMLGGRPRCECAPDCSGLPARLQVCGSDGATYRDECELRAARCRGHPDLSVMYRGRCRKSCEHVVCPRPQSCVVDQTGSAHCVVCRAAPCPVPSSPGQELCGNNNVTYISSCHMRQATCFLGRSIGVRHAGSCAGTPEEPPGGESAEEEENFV
# [9] = target: Dickkopf-related protein 1 (Homo sapiens) (UniProt O94907); experiment: DKK1 binders on small-molecule microarrays, primary screen, biochemical, small-molecule microarray, 635 nm fluorescence scan (AID 1106); settings: DKK1 binding, higher = more signal;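 note: score merges emission near 667 nm with signal to noise over three replicate slides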
# Dickkopf-related protein 1 (Homo sapiens), sequence (O94907 whole entry, looked up): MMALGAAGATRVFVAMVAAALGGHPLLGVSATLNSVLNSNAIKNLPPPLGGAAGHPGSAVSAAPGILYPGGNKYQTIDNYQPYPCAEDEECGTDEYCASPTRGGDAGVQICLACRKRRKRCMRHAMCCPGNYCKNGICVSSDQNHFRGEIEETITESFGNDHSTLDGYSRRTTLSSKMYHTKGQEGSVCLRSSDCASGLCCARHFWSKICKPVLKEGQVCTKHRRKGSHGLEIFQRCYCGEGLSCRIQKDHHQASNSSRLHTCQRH
# [10] = test system: Inhibin beta A chain (activin A); experiment: INHBA (activin A) binders on microarrays, primary screen, biochemical, small-molecule microarray, 635 nm fluorescence scan (AID 1107); settings: small-molecule microarray binding, higher = more signal;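 note: mouse activin A protein probed at 4.33 µg/mL on printed slides; score merges bound-protein fluorescence near 667 nm with spot signal-to-noise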
# [11] = test system: Human papillomavirus type 1a protein E7 (residues 44-93); experiment: HPV1a E7 fragment binders on microarrays, primary screen, biochemical, small-molecule microarray, residues 44-93, 635 nm fluorescence (AID 1108); settings: small-molecule microarray binding, fluorescence 635 nm; higher = more signal;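 note: E7 fragment applied at 1 µg/mL in TBST for 1 h at 4 C; score combines spot fluorescence with its signal to noise ratio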
# [12] = modulators of HCV replicon luciferase signal, primary screen, HCV replication inhibitor project, Huh7 cells, luciferase reporter (AID 1109); settings: 48 h, higher = more signal;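 note: huh7 hepatoma cells harbouring a luciferase neomycin HCV replicon reporter; luciferase luminescence as measure of HCV replicon replication; test concentration not given here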
# [13] = target: Left-right determination factor 2 (Homo sapiens) (UniProt O00292); experiment: LEFTY2 binders on small-molecule microarrays, primary screen, biochemical, small-molecule microarray, 635 nm fluorescence scan (AID 1110); settings: LEFTY2 binding, higher = more signal
# Left-right determination factor 2 (Homo sapiens), sequence (O00292 whole entry, looked up): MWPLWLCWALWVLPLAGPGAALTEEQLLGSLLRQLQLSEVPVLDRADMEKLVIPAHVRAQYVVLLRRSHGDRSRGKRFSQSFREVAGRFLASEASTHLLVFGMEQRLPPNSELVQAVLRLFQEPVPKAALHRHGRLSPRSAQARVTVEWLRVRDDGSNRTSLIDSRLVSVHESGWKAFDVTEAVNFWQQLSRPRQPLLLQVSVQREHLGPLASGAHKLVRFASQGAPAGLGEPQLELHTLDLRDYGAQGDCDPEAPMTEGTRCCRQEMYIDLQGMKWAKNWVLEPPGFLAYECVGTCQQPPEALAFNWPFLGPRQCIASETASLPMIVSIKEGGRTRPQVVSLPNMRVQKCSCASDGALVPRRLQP
# [14] = target: Calmodulin-1 (Homo sapiens) (UniProt P0DP23); experiment: CALM1 binders on microarrays, EGTA buffer, profiling panel, biochemical, small-molecule microarray, Cy5-labelled CALM1 (AID 1111); settings: Cy5-CALM1 binding fluorescence, higher = more signal;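 note: labelled calmodulin applied in Tris saline Tween buffer holding calcium plus EGTA and DTT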
# [15] = target: Calmodulin-1 (Homo sapiens) (UniProt P0DP23); experiment: calcium-bound CALM1 binders on microarrays, profiling panel, artefact control for SMM control-protein annotation, biochemical, small-molecule microarray, Cy5-labelled CALM1, plus calcium (AID 1112); settings: Cy5-CALM1 binding fluorescence, higher = more signal;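 note: score merges spot fluorescence with signal to noise from triplicate slides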
# [16] = small-molecule microarray binders of probe aWnt5a, primary screen, biochemical, biotinylated probe, 635/667 nm fluorescence (AID 1113); settings: higher = more signal;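 note: score merges 667 nm fluorescence intensity with signal-to-noise per printed feature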
# [17] = small-molecule microarray binders of probe aShh, primary screen, biochemical, biotinylated probe, 635/667 nm fluorescence (AID 1114); settings: higher = more signal;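 note: probe is biotin-labelled aShh protein from a stem cell growth factor screen; measures binding of labelled protein to compounds printed on the slide; score merges feature fluorescence at 667 nm with signal-to-noise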
# [18] = small-molecule microarray binders of probe aNog, primary screen, biochemical, biotinylated probe, 635/667 nm fluorescence (AID 1115); settings: higher = more signal;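 note: probe is biotinylated aNog protein used at 0.15 µg/mL for 1 h at 4 C; z-score combines 667 nm fluorescence of each spot with its signal to noise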
# [19] = target: Torsin-1A-interacting protein 1 (Homo sapiens) (UniProt Q5JTV8); experiment: LAP1 binders from COS7 cell lysate, primary screen, small-molecule microarray, 635/667 nm fluorescence (AID 1116); settings: COS7-hLAP1 lysate binding, 635 nm fluorescence, higher = more signal
# Torsin-1A-interacting protein 1 (Homo sapiens), sequence (Q5JTV8 whole entry, looked up): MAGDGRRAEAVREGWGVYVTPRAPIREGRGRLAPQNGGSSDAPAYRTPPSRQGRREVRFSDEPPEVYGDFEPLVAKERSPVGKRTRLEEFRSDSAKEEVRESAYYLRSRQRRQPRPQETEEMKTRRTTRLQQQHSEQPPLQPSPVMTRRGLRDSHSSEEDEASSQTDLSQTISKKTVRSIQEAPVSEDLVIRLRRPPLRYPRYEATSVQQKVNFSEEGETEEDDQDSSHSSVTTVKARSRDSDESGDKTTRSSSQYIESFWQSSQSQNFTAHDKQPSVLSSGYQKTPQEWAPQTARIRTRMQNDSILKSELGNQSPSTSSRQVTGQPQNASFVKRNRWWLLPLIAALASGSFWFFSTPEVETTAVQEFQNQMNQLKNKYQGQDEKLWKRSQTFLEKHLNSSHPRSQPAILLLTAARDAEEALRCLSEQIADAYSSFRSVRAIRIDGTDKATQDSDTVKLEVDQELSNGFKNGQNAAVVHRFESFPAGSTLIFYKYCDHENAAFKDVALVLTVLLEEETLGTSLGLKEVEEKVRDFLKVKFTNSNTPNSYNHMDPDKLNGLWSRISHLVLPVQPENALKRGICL
# [20] = target: Alpha-bungarotoxin (Bungarus multicinctus) (UniProt P60615); experiment: alpha-bungarotoxin binders on microarray, profiling panel, artefact control for SMM control protein annotation, biochemical, small-molecule microarray, Alexa647 label, 635/667 nm fluorescence (AID 1117); settings: alpha-BTX-A647 binding fluorescence, higher = more signal
# Alpha-bungarotoxin (Bungarus multicinctus), sequence (P60615 whole entry, looked up): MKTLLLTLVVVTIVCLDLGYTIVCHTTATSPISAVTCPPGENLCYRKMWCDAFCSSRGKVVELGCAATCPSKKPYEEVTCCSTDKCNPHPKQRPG
Compound,composite z-score [1],composite z-score [2],composite z-score [3],z-score [4],composite z-score [5],composite z-score [6],composite z-score [7],composite z-score [8],composite z-score [9],composite z-score [10],composite z-score [11],z-score [12],composite z-score [13],composite z-score [14],composite z-score [15],composite z-score [16],composite z-score [17],composite z-score [18],composite z-score [19],composite z-score [20]
Cc1ccc(N2C(=O)c3ccccc3[C@](C)(C(=O)NCCCN(C)C)[C@@H]2c2ccc(CO)cc2)nc1,0.485,-0.0971,0.451,0.055 (inactive),-0.47,-1.21,-1.1,-0.444,-0.599,0.573,0.571,-0.199,-1.05,-0.213,-0.338,-0.148,-0.138,-0.348,-0.312,0.149
CC(C)(C)OC(=O)CC[C@]1(C(=O)NCC(O)CO)N=C(c2ccc(OCCCO)cc2)O[C@H]1c1ccccc1N=[N+]=[N-] (stereo not given in full),1.18,1.24,1.31,-0.254 (inactive),1.4,-0.0629,-0.0913,0.352,0.175,-0.0171,0.438,1.18,0.0607,1.28,0.434,0.0775,-0.221,1.36,2.06,0.931
CC(C)c1nc2cc(Br)ccc2c(=O)o1,0.338,0.444,-0.123,1.44 (inactive),0.755,1.02,0.397,0.523,0.359,-0.585,1.32,-0.559,0.371,2,0.93,-0.0367,-0.427,0.418,1.61,0.868
CN1C(=O)C2C=CC(C(O)c3ccc(-c4ccccc4)s3)N(NC(=O)OC(C)(C)C)C2C1=O (stereo not given),0.871,0.625,1.04,2.11 (inactive),0.171,0.484,0.609,1.02,0.207,0.86,0.399,-0.204,0.285,2.28,0.902,0.055,-0.279,1.38,1.52,1.62
OCCCC1=CC(c2ccc(CN3CCCC3)cc2)N(Cc2cccc(OC(F)(F)F)c2)CC1 (stereo not given),0.203,-0.0082,0.983,-1.35 (inactive),-0.327,-0.517,0.297,0.0596,0.0657,1.65,-0.526,-4.72,-0.103,-0.197,0.769,-0.096,-0.0769,-0.0898,0.779,-0.371
O=C1O[C@H](Cc2ccccc2)[C@@H]2[C@H]3C=CCCC=C3CN2[C@H]1Cc1ccc(O)cc1,0.968,-0.271,-0.0179,0.192 (inactive),-0.36,-1.16,-0.317,-0.17,-0.0128,0.991,-1.94,-1.7,-0.543,-0.342,-0.593,-0.0991,0.207,0.0222,-0.0081,-0.224
C=CCC(OC(C)=O)[C@@H]1[C@@H](N(Cc2cccc3ccccc23)C(=O)Cc2ccc(OC)cc2)c2cc(OCCCO)ccc2N1C(=O)Cc1ccc2ccccc2c1 (stereo not given in full),0.067,-0.237,0.087,-0.738 (inactive),-0.0821,-0.227,0.0289,0.404,0.073,0.68,0.415,0.24,-0.102,0.0895,0.316,-0.216,-0.138,-0.308,-0.0234,0.14
O=C1C2C=CC(C(O)C3CCCCC3)N(n3cnnc3)C2C(=O)N1Cc1ccccc1 (stereo not given),0.815,0.224,0.623,-1.3 (inactive),1.16,1.1,0.0887,1.21,-0.0435,1.13,1.45,-0.911,-0.0665,0.879,-0.195,0.0914,-0.0064,1.07,0.598,0.496
COc1ccc([Si](C)(C)[C@@H]2[C@@H](CC(=O)N3CCC[C@H]3CO)O[C@]3(C(=O)N(Cc4ccc(N5CCOC5=O)cc4)c4ccccc43)[C@H]2C)cc1,1.4,-0.3,0.135,-1.58 (inactive),0.25,0.946,-0.0626,0.388,0.366,0.0014,1.06,-1.58,0.327,1.08,0.461,-0.175,0.0121,-0.402,1.1,0.931
C=CCN1Cc2ccccc2[C@H]2OC(c3ccc(OCCCO)cc3)=N[C@@]2(CCS(=O)(=O)c2ccccc2)C1=O,1.45,1.07,1.35,0.767 (inactive),0.728,1.26,0.714,1.38,0.933,0.852,1.26,-1.56,0.62,1.64,0.472,0.0704,-0.0056,-0.0831,1.49,1.21
COCCOC(=O)N1C(=O)[C@@]2(c3cc(C#CCC(C(=O)OC)C(=O)OC)ccc31)[C@H](C(=O)Nc1nc3ccccc3s1)[C@H]1C(=O)O[C@H](c3ccccc3)[C@H](c3ccccc3)N1[C@@H]2c1ccc(OCCO)cc1,0.659,0.0831,0.164,0.0491 (inactive),1.48,1.32,1.03,1,1.04,0.286,0.783,-2.03,1.21,1.34,-0.21,0.0377,0.0043,-0.0242,1.38,0.752
